Source: PubChem BioAssay (several laboratories)
This is a sample that favours compounds with a hit; in the whole collection about 3.9% have one here.
Anthrax LF prot: anthrax lethal factor protease inhibition. P15917. AID 588501. multiplex microsphere protease cleavage assay, LF. inhibition, % at 10 µM. actives 0.12% (n = 360,000); further: plate controls were buffer without enzyme for full effect and enzyme alone for no effect
Target sequence (P15917 whole entry, looked up): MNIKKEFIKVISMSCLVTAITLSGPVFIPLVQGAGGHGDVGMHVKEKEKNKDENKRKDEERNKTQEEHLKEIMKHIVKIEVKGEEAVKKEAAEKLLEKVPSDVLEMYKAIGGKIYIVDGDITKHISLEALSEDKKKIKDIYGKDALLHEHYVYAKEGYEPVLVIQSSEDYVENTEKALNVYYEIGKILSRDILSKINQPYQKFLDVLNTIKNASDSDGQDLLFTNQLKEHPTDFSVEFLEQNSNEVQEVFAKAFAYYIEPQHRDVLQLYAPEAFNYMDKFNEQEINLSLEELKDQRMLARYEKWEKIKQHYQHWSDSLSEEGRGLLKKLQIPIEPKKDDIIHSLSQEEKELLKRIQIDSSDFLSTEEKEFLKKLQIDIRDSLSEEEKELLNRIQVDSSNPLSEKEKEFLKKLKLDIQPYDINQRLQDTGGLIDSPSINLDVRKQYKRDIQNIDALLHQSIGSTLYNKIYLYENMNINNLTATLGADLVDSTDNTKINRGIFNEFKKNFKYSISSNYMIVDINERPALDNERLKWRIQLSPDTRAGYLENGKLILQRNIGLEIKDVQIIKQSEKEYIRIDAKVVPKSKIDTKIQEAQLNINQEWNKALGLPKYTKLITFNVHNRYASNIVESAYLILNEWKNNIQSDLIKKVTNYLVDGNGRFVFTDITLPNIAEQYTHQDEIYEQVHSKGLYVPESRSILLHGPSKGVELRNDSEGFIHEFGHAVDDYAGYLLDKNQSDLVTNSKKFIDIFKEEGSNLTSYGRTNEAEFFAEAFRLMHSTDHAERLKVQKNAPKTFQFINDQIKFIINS
VHR inh abs: DUSP3 (human) phosphatase inhibition | P51452 | recombinant VHR phosphatase, pNPP absorbance | inhibition, % at 13.3 µM | actives 0.52% (n = 290,000); in the data active means inhibition above about 50%
Bead autofluor: counter-screen for toxin protease inhibitors: compound fluorescence; AID 624483; compound autofluorescence counterscreen, microsphere flow cytometry; active compounds read high; actives 3.1% (n = 360,000); fluorescence intensity (test concentration not listed); in the data active means fluorescence intensity above about 16000; inconclusive means no clear call, values can overlap the other calls
BoNT A protease: BoNT A light chain protease inhibition; multiplex microsphere protease substrate cleavage, flow cytometry; inhibition, % at 10 µM; actives 0.17% (n = 360,000); further: plate controls were buffer without enzyme for full effect and enzyme alone for no effect
SARS 3CLpro inh: SARS-CoV 3CLpro protease inhibition; P0C6X7; recombinant SARS-CoV 3CLpro, quenched FRET peptide cleavage; inhibition, % at 6 µM; actives 0.14% (n = 290,000); AID 1706; in the data active means inhibition above about 12%
BoNT F protease: BoNT F light chain protease inhibition; actives 0.22% (n = 360,000); inhibition, % at 10 µM; AID 588497; Multiplex microsphere protease cleavage assay, flow cytometry; in the data active means inhibition above about 35%, passing the limit was not always enough; inconclusive means no clear call, values can overlap the other calls; further: plate controls were buffer without enzyme for full effect and enzyme alone for no effect
* = called active by the depositor; ? = inconclusive; . = not tested or not shown. Unless noted, no stated cut-off is given here; in the data, active means inhibition above about 30%; inconclusive means no clear call, values can overlap the other calls; inactive means below that.

SMILES	Anthrax LF prot	VHR inh abs	Bead autofluor	BoNT A protease	SARS 3CLpro inh	BoNT F protease
Cc1cccc2cc(CN(CC3CCCO3)S(=O)(=O)c3ccccc3)c3nnnn3c12 (configuration not stated)	.	14	.	.	.	.
COC(=O)c1ccc(Oc2nc(Nc3ccc(C)c(C)c3)nc(N(C)C)n2)cc1	-4	30	24525*	-3	0	-7
COCCNC(=O)/C=C/c1c(Cl)cccc1Cl	0	-2	2261	0	1	2
CC(=NCCO)c1c(O)n(C)c(=O)n(C)c1=O	-1	13	8077	0	-2	-8
CCCCCCNc1cc(C)oc(=O)c1C(C)=O	-2	3	2546	0	-1	0
CCOC(=O)c1cccc(NC(=O)Cn2cnc3c2c(=O)n(C)c(=O)n3C)c1	0	2	20236*	?	-2	-3
CN1CCC(N2CC3CC(C2)c2cccc(=O)n2C3)CC1 (configuration not stated)	0	17	24622*	-2	2	-6
CCn1c(SCC#N)nc2c(c1=O)C1(CCCC1)Cc1ccccc1-2	0	25	24128*	-2	-1	-7
O=C(NCCc1ccc(Cl)cc1)c1ncn[nH]1	-2	24	4133	-1	5	-21
CSc1ncc(Cl)c(C(=O)NCc2cccnc2)n1	2	52*	3834	-2	3	-2
COc1ccc(CNC(=O)CSc2nnc(-c3ccc(NC(C)=O)cc3)n2C)cc1	-7	-14	17726*	5	2	3
CCC(=O)Nc1ccc(C(=O)N/N=C/c2ccccc2[N+](=O)[O-])cc1	-2	25	23894*	-2	-2	-4
Cc1ccc(C)n1-c1ccc(N2CCOCC2)cc1	-15	-2	15146	3	1	-18
CCCCNC(=O)CSc1nc2ccccc2c(=O)n1C1CCCC1	-3	8	19876*	2	5	-1
CCOC(=O)CC(=O)CSc1nc2ccccc2c(=O)n1-c1ccc(C(=O)NCCOC)cc1	-2	-1	16847*	-1	0	-1
CCCCn1nnnc1C(c1cc2ccccc2o1)N1CCN(C(=O)OCC)CC1 (configuration not stated)	-6	.	4529	-1	.	5
COc1cccc(C(C)(O)c2nc(/C=C/c3ccccc3)cs2)c1 (configuration not stated)	-3	.	3469	0	.	-3
COc1ccccc1NC(=O)/C(C#N)=C/C=C/c1ccco1	-3	-2	22514*	1	-2	0
Cc1nc2ncnn2c(N2CCN(C(=O)Cc3cccs3)CC2)c1C	-6	0	22223*	3	1	2
Cc1cccc(NC(=O)CCCn2cc([N+](=O)[O-])cn2)n1	-2	29	4657	-1	7	0
Cc1ccc(NS(=O)(=O)c2c(F)cc(F)c(Cl)c2F)cc1S(=O)(=O)N1CCOCC1	-6	.	3761	0	.	-7
FC(F)(F)c1cccc(CN2CCCCCC2)c1	0	-4	24319*	-2	-1	-4
CC(=O)Nc1ccc(-c2nnc(SCc3c(C)cc(C)cc3C)n2C)cc1	0	27	23890*	0	5	-3
CC(NC(=O)N1CCN(c2ccccc2F)CC1)c1ccc(F)c(F)c1 (configuration not stated)	-8	16	3237	-3	-5	-3
C=CCn1c(=O)/c(=C2/SC(C)=C(C)N2CC)s/c1=C1/C(=O)N(C)C(=S)N1c1ccccc1	.	.	.	.	6	.
CCOC(=O)Nc1c(C)n(C)n(-c2ccccc2)c1=O	-12	2	19722*	12	.	10
COc1ccc2c(c1)[nH]c1c(N3CCN(Cc4ccc5c(c4)OCO5)CC3)ncnc12	-2	14	23865*	-1	0	-3
O=C(COC(=O)C1CC1)NCc1ccccc1Cl	1	2	3195	0	6	-5
Cc1cc(C)n(C(C)CC(=O)Nc2ccc(-c3ccno3)cc2)n1 (configuration not stated)	1	-7	4632	-3	2	-3
